{
  "source": "the antibiotic and cytotoxicity screens of Wong et al. (2023)",
  "note": "The campaign covered roughly 39,000 compounds. About 3,300 (8.5%) were called active. This is one part of a sample in which actives are shown more often than they occur.",
  "data": [
    {"system": "HepG2", "assay": "cytotoxicity call (relative viability < 0.9)", "details": "10 µM", "values": [
      {"smiles": "COCC#Cc1ccc2c(c1)O[C@H](CN(C)C(=O)c1ccccc1F)[C@@H](C)CN([C@H](C)CO)S2(=O)=O", "cytotoxicity call": "inactive"},
      {"smiles": "C[C@@H]1CN([C@H](C)CO)C(=O)c2cc(NS(C)(=O)=O)ccc2O[C@@H]1CN(C)C(=O)Nc1ccc(F)cc1", "cytotoxicity call": "inactive"},
      {"smiles": "COc1ccc(CN(C)C[C@@H]2OCCCC[C@H](C)Oc3ccc(NC(=O)Nc4cccc5ccccc45)cc3C(=O)N([C@@H](C)CO)C[C@H]2C)cc1", "cytotoxicity call": "active"},
      {"smiles": "C[C@@H]1CCCCO[C@H](CN(C)C(=O)Nc2ccc(F)cc2)[C@H](C)CN([C@H](C)CO)C(=O)c2cc(NC(=O)Cc3ccccc3)ccc2O1", "cytotoxicity call": "inactive"},
      {"smiles": "COc1ccc([Si](C)(C)[C@@H]2[C@@H](CCOC(=O)NCCCCCC(=O)NO)O[C@]3(C(=O)N(Cc4ccccc4)c4ccc(I)cc43)[C@H]2C)cc1", "cytotoxicity call": "inactive"},
      {"smiles": "C[C@@H]1CN([C@@H](C)CO)C(=O)c2cccc(NS(=O)(=O)c3cn(C)cn3)c2O[C@@H]1CN(C)Cc1ccc(C(=O)O)cc1", "cytotoxicity call": "inactive"},
      {"smiles": "C[C@@H]1CCCCO[C@H](CN(C)Cc2ccc(C(F)(F)F)cc2)[C@H](C)CN([C@@H](C)CO)C(=O)c2cc(NS(=O)(=O)c3ccc(F)cc3)ccc2O1", "cytotoxicity call": "inactive"},
      {"smiles": "C[C@@H]1CCCCO[C@H](CN(C)C(=O)Nc2cccc3ccccc23)[C@H](C)CN([C@H](C)CO)C(=O)c2cc(NS(C)(=O)=O)ccc2O1", "cytotoxicity call": "active"},
      {"smiles": "COc1cccc(C#Cc2ccc([C@@H]3[C@H](CO)N4C(=O)CN(S(=O)(=O)c5ccccc5C)C[C@@H]34)cc2)c1", "cytotoxicity call": "inactive"},
      {"smiles": "C[C@H](CO)N1C[C@H](C)[C@H](CN(C)S(=O)(=O)c2cn(C)cn2)Oc2ncc(C#CCN(C)C)cc2C1=O", "cytotoxicity call": "inactive"},
      {"smiles": "O=C(C[C@@H]1CC[C@H]2[C@@H](COC[C@H](O)CN2C(=O)Nc2ccc(C(F)(F)F)cc2)O1)NCCc1ccncc1", "cytotoxicity call": "inactive"},
      {"smiles": "C[C@@H]1CCCCO[C@@H](CN(C)C(=O)Nc2ccccc2)[C@H](C)CN([C@@H](C)CO)C(=O)c2cc(NS(=O)(=O)c3ccc(Cl)cc3)ccc2O1", "cytotoxicity call": "inactive"},
      {"smiles": "C[C@@H]1CN([C@H](C)CO)C(=O)c2cc(NS(=O)(=O)c3cn(C)cn3)ccc2O[C@@H](C)CCCCO[C@@H]1CN(C)S(=O)(=O)c1ccc(F)cc1", "cytotoxicity call": "inactive"},
      {"smiles": "CC(C)NC(=O)Nc1ccc2c(c1)C(=O)N([C@H](C)CO)C[C@@H](C)[C@H](CN(C)CC1CCCCC1)OCCCC[C@H](C)O2", "cytotoxicity call": "inactive"},
      {"smiles": "C[C@@H]1CN([C@H](C)CO)C(=O)Cc2cc(NC(=O)Nc3ccccc3)ccc2O[C@@H]1CN(C)Cc1ccc(Cl)c(Cl)c1", "cytotoxicity call": "active"},
      {"smiles": "O=C(Nc1ccc(-c2nc3ccc(NC(=O)c4ccc(Cl)cc4)cc3[nH]2)cc1)c1ccc(Cl)cc1", "cytotoxicity call": "active"},
      {"smiles": "Cc1ccc(S(=O)(=O)N(C)C[C@@H]2OCCCC[C@H](C)Oc3ccc(NS(=O)(=O)c4ccc(F)cc4)cc3C(=O)N([C@@H](C)CO)C[C@@H]2C)cc1", "cytotoxicity call": "active"},
      {"smiles": "C[C@H]1CN([C@@H](C)CO)S(=O)(=O)c2ccc(C#CC3CC3)cc2O[C@@H]1CN(C)Cc1ccccc1F", "cytotoxicity call": "inactive"},
      {"smiles": "C[C@H]1CCCCO[C@H](CN(C)C(=O)NC2CCCCC2)[C@@H](C)CN([C@@H](C)CO)C(=O)c2cc(NS(=O)(=O)c3ccccc3)ccc2O1", "cytotoxicity call": "inactive"},
      {"smiles": "CN(C)C(CCOc1cccc2ccccc12)c1ccccc1.Cl", "note": "(configuration not stated)", "cytotoxicity call": "active"},
      {"smiles": "Clc1ccc(C(Cn2ccnc2)OCc2c(Cl)cccc2Cl)c(Cl)c1.O=[N+]([O-])O", "note": "(configuration not stated)", "cytotoxicity call": "inactive"},
      {"smiles": "Cc1ccc(S(=O)(=O)N(C)C[C@@H]2OCCCC[C@H](C)Oc3ccc(NC(=O)c4ccccc4)cc3C(=O)N([C@H](C)CO)C[C@H]2C)cc1", "cytotoxicity call": "active"},
      {"smiles": "C[C@H]1CN([C@@H](C)CO)C(=O)Cc2cc(NS(=O)(=O)c3ccc(F)cc3)ccc2O[C@H]1CN(C)C(=O)Nc1cccc2ccccc12", "cytotoxicity call": "inactive"},
      {"smiles": "COc1ccc(NC(=O)Nc2ccc3c(c2)C(=O)N([C@H](C)CO)C[C@@H](C)[C@H](CN(C)Cc2ccc(C(F)(F)F)cc2)OCCCC[C@@H](C)O3)cc1", "cytotoxicity call": "active"},
      {"smiles": "C=CC[C@H](CC(=O)N(CCO)Cc1ccccc1)C(=O)NC[C@H](OC(=O)[C@@H](CC=C)Cc1ccc(F)cc1)c1ccccc1", "cytotoxicity call": "inactive"},
      {"smiles": "COCC#Cc1ccc([C@H]2[C@@H](CO)N3C(=O)CN(C(=O)c4ccncc4)C[C@@H]23)cc1", "cytotoxicity call": "inactive"},
      {"smiles": "C[C@@H]1CN([C@@H](C)CO)S(=O)(=O)c2ccc(C#CCN(C)C)cc2O[C@H]1CN(C)Cc1ccccc1F", "cytotoxicity call": "inactive"},
      {"smiles": "Cc1ccc(S(=O)(=O)N(C)C[C@@H]2Oc3ccc(NS(=O)(=O)c4c(C)noc4C)cc3C(=O)N([C@H](C)CO)C[C@H]2C)cc1", "cytotoxicity call": "inactive"},
      {"smiles": "CCCN(C)C[C@H]1OCCCC[C@H](C)Oc2ccc(NS(C)(=O)=O)cc2C(=O)N([C@H](C)CO)C[C@H]1C", "cytotoxicity call": "inactive"},
      {"smiles": "Cc1ccc(S(=O)(=O)N(C)C[C@H]2Oc3ccc(NS(=O)(=O)c4cn(C)cn4)cc3CC(=O)N([C@@H](C)CO)C[C@H]2C)cc1", "cytotoxicity call": "inactive"},
      {"smiles": "C[C@H](CO)N1C[C@H](C)[C@@H](CN(C)CC2CCCCC2)Oc2ccc(NC(=O)Nc3cccc4ccccc34)cc2CC1=O", "cytotoxicity call": "inactive"},
      {"smiles": "COc1ccccc1CNC(=O)C[C@H]1CC[C@H]2[C@@H](COC[C@H](O)CN2C(=O)Nc2ccc(F)cc2)O1", "cytotoxicity call": "active"},
      {"smiles": "O=C(C=Cc1ccccc1)c1ccc(O)cc1O", "cytotoxicity call": "inactive"},
      {"smiles": "Cc1noc(C)c1NC(=O)N(C)C[C@H]1Oc2ccc(NC(=O)Nc3cccc4ccccc34)cc2C(=O)N([C@H](C)CO)C[C@@H]1C", "cytotoxicity call": "inactive"},
      {"smiles": "C[C@@H]1CCCCO[C@H](CN(C)C(=O)Nc2ccc(C(F)(F)F)cc2)[C@H](C)CN([C@H](C)CO)C(=O)c2cc(NS(=O)(=O)c3cn(C)cn3)ccc2O1", "cytotoxicity call": "inactive"},
      {"smiles": "COc1ccccc1C#Cc1ccc2c(c1)O[C@@H](CN(C)Cc1cccnc1)[C@@H](C)CN([C@H](C)CO)S2(=O)=O", "cytotoxicity call": "inactive"}
    ]}
  ]
}
